From PubChem BioAssay (NCATS)
Records with an inconclusive call do not appear. A number with no mark means an inactive call. The source made the active and inactive calls. The call rests on the fitted dose curve; in most records, active means well fitted cell-killing curve with a large enough effect; inconclusive means small, poorly fitted or top-dose-only effect, or effect the other way; inactive means no such curve, though single readings can be large or run the other way.

Assay: Quantitative High-Throughput drug screen in 47 multiple myeloma cell lines against the NCATS MIPE library collection: KMS28PE_JCRB cell viability assay (AID 1918983); further: nearly all actives have a fitted effect of over 35% in size
Conditions: KMS28PE multiple myeloma viability, CellTiter-Glo ATP, 48 h; series mostly up to 45.8 µM; viability, % of DMSO control: at the top concentration
From the text: PI: Beverly A. Mock Ph.D.
Laboratory of Cancer Biology and Genetics,
Center for Cancer Research, National Cancer Institute,
National Institute of Health, Bethesda, Maryland
Drug resistance and disease progression are common in multiple myeloma (MM) patients, underscoring the need for new therapeutic combinations. […] We hypothesized that effective combinations would reduce MYC expression and enhance p16 activity. […] These preclinical data identify potentially useful drug combinations for evaluation in drug-resistant MM and reveal potential mechanisms of combined drug sensitivity.
Described herein is the primary MIPE qHTS used to cherrypick compounds. Validated compounds were then further tested for potential synergistic activiy.
[1] Peat TJ, Gaikwad SM, Dubois W, Gyabaah-Kessie N, Zhang S, Gorjifard S, Phyo Z, Andres M, Hughitt VK, Simpson RM, Miller MA, Girvin AT, Taylor A, Williams D, D'Antonio N, Zhang Y, Rajagopalan A, Flietner E, Wilson K, Zhang X, Shinn P, Klumpp-Thomas C, McKnight C, Itkin Z, Chen L, Kazandijian D, Zhang J, Michalowski AM, Simmons JK, Keats J, Thomas CJ, Mock BA. Drug combinations identified by high-throughput screening promote cell cycle transition and upregulate Smad pathways in myeloma. Cancer Lett. 2023 Aug 1;568:216284. doi: 10.1016/j.canlet.2023.216284. Epub 2023 Jun 24. PMID: 37356470; PMCID: PMC10408729.
SEQUENCE No. (e.g., 1, 2, 3, etc.); […] (e.g., Cells, Incubation, Reagent, etc.); VALUE and DESCRIPTION.
1; Cells; 5 uL; white, solid bottom 1536-well Greiner assay plate.
2; Compounds; 23 nL; Kalypsis pin tool (Wako USA) equipped with a 1536-well pin head to transfer to the assay plates.
3; Incubation; 48 hours; 37C incubation.
4; Reagent;5uL; CellTiter Glo (Promega).
5; Detector; 425V; Luminescence; Viewlux PerkinElmer.
NOTES (numbers refer to Sequence numbers above)
1. The cell-based screening methods employed in this study were like those previously published. Briefly, the corresponding myeloma cell lines were screened in 1,536-well plates with 500 cells, 5-uL per well for inhibition of cell viability (assessed by measuring ATP levels with CellTiterGlo).
2. NCATS MIPE 4.0 library of approved and investigational drugs were added using the Kalypsis pin tool. Wells treated with DMSO only for 100% viability and media only for 0% viability were used as controls.
3. The assay plates were covered and incubated for 48 hours in a 37C, 5% CO2 incubator with controlled humidity.
4. After 48 hours, CellTilter-GloTM luminescent substrate mix (Promega) reagent was added to the assay plate and plates we incubated for 5 min at room temperature.
5. Signal was measured as median relative luminescence units on a ViewLux (PerkinElmer) multiplate reader.
[1] Heske CM, Davis MI, Baumgart JT, Wilson K, Gormally MV, Chen L, Zhang X, Ceribelli M, Duveau DY, Guha R, Ferrer M, Arnaldez FI, Ji J, Tran HL, Zhang Y, Mendoza A, Helman LJ, Thomas CJ. Matrix Screen Identifies Synergistic Combination of PARP Inhibitors and Nicotinamide Phosphoribosyltransferase (NAMPT) Inhibitors in Ewing Sarcoma. Clin Cancer Res. 2017 Dec 1;23(23):7301-7311. doi: 10.1158/1078-0432.CCR-17-1121. Epub 2017 Sep 12. PMID: 28899971; PMCID: PMC6636827.
Potency means the concentration at half of the fitted maximal effect.

Row | Compound | viability, % of DMSO control | Potency
1 | O=C(O)CCCCC(CCSCc1ccccc1)SCc1ccccc1 (stereo not given) | 137% | 
2 | C[C@H](O)[C@@H]1C(=O)N2C(C(=O)O)=C(S[C@@H]3CN[C@H](CNS(N)(=O)=O)C3)[C@@H](C)[C@@H]12 | 119% | 
3 | CCCCCCCCCCCCCCCC(=O)OC[C@@H](NC(=O)C(Cl)Cl)[C@H](O)c1ccc([N+](=O)[O-])cc1 | 121% | 
4 | c1coc(CNc2ncnc3nc[nH]c23)c1 | 106% | 
5 | C[C@H](NCc1ccc(OCc2cccc(F)c2)cc1)C(N)=O |  | 9.35 µM (active)
6 | COc1cccc2c1C(=O)c1c(O)c3c(c(O)c1C2=O)C[C@@](O)(C(C)=O)C[C@H]3O[C@H]1C[C@H](N)[C@H](O)[C@H](C)O1 |  | 0.0833 µM (active)
7 | CC(=O)OCC(=O)[C@@]12N=C(C)O[C@H]1C[C@H]1[C@@H]3CCC4=CC(=O)C=C[C@]4(C)[C@@H]3[C@@H](O)C[C@@]12C | 127% | 
8 | COc1cc(OC)cc(-c2ccc3ncc4ccc(=O)n(-c5ccc(N6CCNCC6)c(C(F)(F)F)c5)c4c3c2)c1 |  | 5.26 µM (active)
9 | C[C@@H](Cc1cc2c(c(C(N)=O)c1)N(CCCO)CC2)NCCOc1ccccc1OCC(F)(F)F | 109% | 
10 | N#Cc1cc(NC(=O)Nc2nnc(-c3ccncc3)s2)ccc1-c1cn[nH]c1 |  | 16.6 µM (active)
11 | N#CNC(=NCCCCCCOc1ccc(Cl)cc1)Nc1ccncc1 |  | 0.132 µM (active)
12 | O=C(Nc1cccc(Nc2ncc(Br)c(NCCc3cnc[nH]3)n2)c1)N1CCCC1 |  | 14.8 µM (active)
13 | Cc1cc(-c2nnc3n2CCCCC3)c(C)n1-c1ccccc1 | 105% | 
14 | c1cc(N[C@@H]2CCNC2)nc(-c2cnc3ccc(-c4cn[nH]c4)cn23)c1 |  | 16.6 µM (active)
15 | C[C@H]1[C@@H](OC(=O)CCC(=O)O)O[C@@H]2O[C@@]3(C)CC[C@@H]4[C@H](C)CC[C@@H]1[C@@]24OO3 |  | 5.26 µM (active)
16 | C[C@@H]1C(=O)O[C@H]2CC34[C@H]5C[C@@H](C(C)(C)C)C36[C@H](OC(=O)[C@@H]6O)O[C@@]4(C(=O)O5)[C@]21O (stereo not given in full) | 125% | 
17 | Oc1cc2c(cc1O)C1c3ccc(O)c(O)c3OCC1(O)C2 (stereo not given) | 125% | 
18 | COc1cc(C[C@@H](CO)[C@H](CO)Cc2ccc(O)c(OC)c2)ccc1O | 151% | 
19 | COc1cc([C@@H]2c3cc4c(cc3[C@@H](O[C@@H]3O[C@@H]5CO[C@@H](c6cccs6)O[C@@H]5[C@H](O)[C@@H]3O)[C@H]3COC(=O)[C@H]23)OCO4)cc(OC)c1O |  | 2.64 µM (active)
20 | CCN(C(=O)c1c(O)c2c(Cl)cccc2n(C)c1=O)c1ccccc1 | 161% | 

Row | Compound | viability, % of DMSO control | Potency
21 | C=CCNC1=C2C[C@@H](C)C[C@H](OC)[C@@H](O)[C@@H](C)C=C(C)[C@H](OC(N)=O)[C@@H](OC)C=CC=C(C)C(=O)NC(=CC1=O)C2=O |  | 0.418 µM (active)
22 | COC(=O)C1C2CC3c4[nH]c5cc(OC)ccc5c4CCN3CC2CC(OC(=O)c2cc(OC)c(OC)c(OC)c2)C1OC (stereo not given) |  | 14.8 µM (active)
23 | CN1CCc2c(c3ccccc3n2Cc2ccc(C(=O)NO)cc2)C1 |  | 18.7 µM (active)
24 | CC(C)Oc1ccc(C(=O)N[C@H](CNC(=O)CN(C)C)Cc2ccc(-c3cn4cccc([C@H](C)O)c4n3)cc2)cc1Cl |  | 0.59 µM (active)
25 | COc1ccc(C=Cc2cc(OC)c(OC)c(OC)c2)cc1NC(=O)[C@H](N)CO |  | 0.0093 µM (active)
26 | COC(=O)[C@@H]1CC2=CC(=O)CC[C@]2(C)[C@@]23O[C@@H]2C[C@@]2(C)[C@H](CC[C@@]24CCC(=O)O4)[C@@H]13 | 119% | 
27 | O=C(C=CC#Cc1cccc(NS(=O)(=O)c2ccccc2)c1)NO |  | 1.87 µM (active)
28 | CC(C)(N)c1ccc(-c2nc3ccccc3nc2-c2ccccc2)cc1 |  | 18.7 µM (active)
29 | C[C@]12C=CC(=O)N[C@@H]1CC[C@H]1[C@H]3CC[C@@H](C(=O)Nc4cc(C(F)(F)F)ccc4C(F)(F)F)[C@@]3(C)CC[C@@H]12 |  | 20.9 µM (active)
30 | Nc1ccn(C2CO[C@H](CO)O2)c(=O)n1 (stereo not given in full) | 167% | 
31 | CO[C@@H]1[C@@H](O)[C@H](O)[C@@H](n2c3c(Cl)cccc3c3c4c(c5c6cccc(Cl)c6[nH]c5c32)C(=O)NC4=O)O[C@@H]1CO |  | 1.32 µM (active)
32 | COC1=C(OC)C(=O)C(CC=C(C)CCC=C(C)CCC=C(C)CCC=C(C)CCC=C(C)CCC=C(C)CCC=C(C)CCC=C(C)CCC=C(C)CCC=C(C)C)=C(C)C1=O | 126% | 
33 | CCN1CCN(C(=O)N[C@H](C(=O)N[C@@H]2C(=O)N3C(C(=O)O)=C(CSc4nnnn4C)CS[C@@H]23)c2ccc(O)cc2)C(=O)C1=O | 142% [at 15.3 µM] | 
34 | CC(=O)C1=C(O)C=C2Oc3c(C(C)=O)c(O)c(C)c(O)c3C2(C)C1=O (stereo not given) | 132% | 
35 | CC(=O)O[C@@]12CO[C@H]1C[C@H](O)[C@@]1(C)C(=O)[C@H](O)C3=C(C)[C@@H](OC(=O)C(O)[C@@H](NC(=O)OC(C)(C)C)c4ccccc4)C[C@@](O)([C@@H](OC(=O)c4ccccc4)[C@@H]21)C3(C)C (stereo not given in full) | 65.6% | 
36 | C=CC(=O)Nc1cccc(Nc2nc(NC3CCC(N(C)C)CC3)nc3c2ncn3C(C)C)c1 (stereo not given) |  | 0.469 µM (active)
37 | CCc1cnn2c(NCc3ccc[n+]([O-])c3)cc(N3CCCC[C@@H]3CCO)nc12 |  | 0.0296 µM (active)
38 | CCc1nc(-c2cccc(C)c2)c(-c2ccnc(NC(=O)c3ccccc3)c2)s1 |  | 20.9 µM (active)
39 | CCCc1nc(C(C)(C)O)c(C(=O)O)n1Cc1ccc(-c2ccccc2-c2nn[nH]n2)cc1 | 144% | 
40 | N#Cc1ccc(COC[C@H]2O[C@@H](n3c(NCc4ccc(Cl)c(Cl)c4)nc4c(N)ncnc43)[C@@H](O)[C@@H]2O)cc1 |  | 5.9 µM (active)
